# Reference: PubChem BioAssay AID1220 (Sanford-Burnham Center for Chemical Genomics, 2008)
# In all, about 190,000 compounds went through this assay and about 1,300 (0.68%) were called active. The sample holds actives, similar compounds and a random draw of the others, so the mix is not that of the screen. A number with no mark means an inactive call. No stated cut-off is given here; in the data, active means inhibition above about 50%; inactive means the rest.
# Target: Mannose-6-phosphate isomerase (Homo sapiens) (UniProt P34949)
# Sequence (P34949 whole entry, looked up): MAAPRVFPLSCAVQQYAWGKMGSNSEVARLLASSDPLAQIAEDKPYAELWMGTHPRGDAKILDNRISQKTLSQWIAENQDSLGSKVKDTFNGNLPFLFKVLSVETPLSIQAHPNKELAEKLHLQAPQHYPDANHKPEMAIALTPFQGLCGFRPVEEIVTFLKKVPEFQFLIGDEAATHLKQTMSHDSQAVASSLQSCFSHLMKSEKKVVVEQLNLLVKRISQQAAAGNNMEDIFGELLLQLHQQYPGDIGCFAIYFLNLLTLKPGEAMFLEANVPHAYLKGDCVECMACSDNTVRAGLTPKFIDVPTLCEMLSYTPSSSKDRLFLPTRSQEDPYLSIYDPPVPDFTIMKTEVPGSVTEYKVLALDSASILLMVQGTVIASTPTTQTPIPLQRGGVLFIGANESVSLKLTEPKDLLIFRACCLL
# Assay: MPI inhibition at elevated mannose 6-phosphate – biochemical, fluorescence intensity, high mannose 6-phosphate, primary screen (AID 1220)
# Conditions: recombinant PMI enzyme, coupled fluorescence intensity; at 20 µM; stronger effect = higher value
row,Structure (SMILES),inhibition
1,COc1ccc(NC(=S)NCC2CCN(c3ccc(OC)cc3)C2)cc1 (stereo not drawn),55.3% (active)
2,CC(C)(C)c1nn(-c2ccccc2)c2nc(Cl)c(C=O)cc12,-0.4%
3,CCc1ccccc1NC(=O)Nc1ccc(F)cc1F,-2.1%
4,O=[N+]([O-])c1ccc2cn(-c3ccccc3)nc2c1,-4.3%
5,CCC(C(=O)OCC(=O)Nc1cc(C)ccc1OC)c1ccccc1 (stereo not drawn),0.3%
6,c1ccc(N2CCN(Cc3ccnc4ccccc34)CC2)cc1,-101%
7,COc1ccc2c(c1)CC/C2=N\OC(=O)c1cccc(C)c1,2.5%
8,COc1ccccc1NC1=C(N2CCCCC2)C(=O)c2ccccc2C1=O,2.6%
9,COc1cccc(N=Cc2c[nH][nH]c2=O)c1,16.7%
10,CCN(CC)c1ccc(/C=N/N2CCOCC2)cc1,14.3%
11,CCOc1ccccc1C1N(c2ccc(OC)cc2)C(=O)C2CCCN21 (stereo not drawn),2.6%
12,Cc1ccc(CC2CC(=O)N(c3ccncc3)C2=O)cc1 (stereo not drawn),1.2%
13,Cc1ccc(NS(=O)(=O)Cc2ccccc2)nc1,16.5%
14,Oc1ccc2ccccc2c1CNn1cnnc1,3.1%
15,Cn1cc(C2CC(c3ccccc3)=NN2C(=O)c2ccccc2)c2ccccc21 (stereo not drawn),20.9%
16,Oc1ccc2ccccc2c1/C=N/c1nccs1,62% (active)
17,CCOC(=O)C1C(c2ccccc2)N(C)OC1(O)C(F)(F)F (stereo not drawn),6.7%
18,CC1CCN(CC(=O)Nc2sc3c(c2C#N)CCC3)CC1,-6.5%
19,COC(=O)CN1C(=O)C2(C(C#N)=C(N)Oc3cc(C)oc(=O)c32)c2ccccc21 (stereo not drawn),7.9%
20,Cc1c(Cl)c(C(=O)Nc2nc3ccccc3n2CCN2CCCCC2)nn1C,55.1% (active)
21,COCCN1CC(=O)N(c2cccc(C)c2C)C(c2ccc(Cl)cc2)C1=O (stereo not drawn),-1.2%
22,Cc1ccc(N2C(=S)SC3CS(=O)(=O)CC32)cc1 (stereo not drawn),-0.7%
23,CCOC(=O)N1CCC2(CC1)C(C#N)=C(N)Oc1c2c(C)nn1-c1cccc(Cl)c1,-99.5%

row,Structure (SMILES),inhibition
1,Cc1ccc(-n2nnnc2Sc2nc([N+](=O)[O-])nn2C)cc1,18.5%
2,O=C1CN(C(=O)COC(=O)c2cccc(OCc3ccccc3)c2)c2ccccc2N1,20.2%
3,CCN(CC)S(=O)(=O)c1cccc(C(=O)N/N=C/c2ccccc2OCC(=O)O)c1,2.8%
4,COc1cccc(OC)c1C(=O)Nc1ccc(NC(=O)c2ccco2)cc1,3.3%
5,Cc1ccc(NCN2C(=O)C3C4C=CC(C4)C3C2=O)cc1 (stereo not drawn),16.9%
6,CCC(NC(C)C)C(O)c1ccc(O)c(O)c1 (stereo not drawn),61.2% (active)
7,O=[N+]([O-])c1ccc(Oc2cccc3cccnc23)c([N+](=O)[O-])c1,11.4%
8,CC(/C=N/NC(=O)CSc1nnc(SCc2ccccc2)s1)=C\c1ccco1,54.7% (active)
9,O=[N+]([O-])c1cccnc1N1CCCCC1,10.7%
10,S=C(c1ccc(-c2ccc(Cl)c(Cl)c2)o1)N1CCOCC1,-7.4%
11,C=CCc1cc(/C=N/NC(=O)CSc2nnc(CCCc3ccc(OC)cc3)o2)cc(OC)c1O,-3.4%
12,O=[N+]([O-])/C=C/c1c(OCc2ccccc2)ccc2ccccc12,3.1%
13,COc1ccc(NC(=S)Nc2ccc3nsnc3c2)cc1,47%
14,Brc1ccc(-c2ccc(/C=N/Nc3nc(N4CCOCC4)nc(N4CCOCC4)n3)o2)cc1,5.4%
15,CC12CC(NC(=O)N1c1cccc(C(=O)N3CCN(c4ccccn4)CC3)c1)c1ccccc1O2 (stereo not drawn),-3.4%
16,COC(=O)C1=C(C)N(C)C(=O)NC1c1ccc(O)c(Cl)c1 (stereo not drawn),3.8%
17,CCOC(=O)Cn1c2ccc(C)cc2c2nc(C)sc21,26.1%
18,C=CCNc1nc(-c2c(C)nc3sccn23)cs1,55.2% (active)
19,COc1ccc(C2C(C(C)=O)=C(O)C(=O)N2CCCn2ccnc2)cc1 (stereo not drawn),-4%
20,NC(=O)C1(N2CCCCC2)CCN(CC(=O)Nc2cc(Cl)ccc2Cl)CC1,7.2%
21,O=C(O)C1Sc2[nH]c(=O)sc2C2c3cc(Cl)ccc3OC(=O)C12 (stereo not drawn),63.5% (active)
22,COCCn1c(C)cc(C(=O)COc2nc3ccccc3nc2C)c1C,8.5%
23,O=C(/C(=N/N=C/c1ccc(O)c(O)c1)c1ccccc1)c1ccccc1,24.9%

row,Structure (SMILES),inhibition
1,Cc1ccccc1C(=O)NNC(=O)C12CC3CC(CC(C3)C1)C2,7%
2,CC(C)C(c1nnnn1C1CCCCC1)N1CCCc2ccccc21 (stereo not drawn),8.3%
3,COc1ccc(CN(Cc2cc3cc(OC)c(OC)cc3[nH]c2=O)C(=O)NC2CCCCC2)cc1,0.5%
4,CC1(C)CC(NCCN2CCN(C3=CC(=C(C#N)C#N)CC(C)(C)C3)CC2)=CC(=C(C#N)C#N)C1,12.4%
5,Cn1c(CSc2nc3ccccc3s2)nnc1SCC(=O)NCCCN1CCOCC1,-11.8%
6,O=C(COC(=O)c1cccnc1)Nc1ccc2c(c1)OCO2,17.6%
7,COc1cc(/C=N/S(=O)(=O)CCc2ccccc2)cc(OC)c1O,61.1% (active)
8,CC(C)NS(=O)(=O)c1ccc(NC(=S)NC(=O)c2cccc([N+](=O)[O-])c2)cc1,-2.9%
9,Cc1cccc(NC(c2ccc(O)cc2)c2ccc3ccc(C)nc3c2O)n1 (stereo not drawn),8.7%
10,CC(C)(C)N(NC(=O)OCc1ccccc1)C(=O)c1ccccc1,2.3%
11,Cc1ccc2cc(CN(Cc3ccccc3)Cc3nnnn3C3CCCC3)c(=O)[nH]c2c1,5.3%
12,CC(C)c1ccc(C2CC(=O)N3CN(Cc4ccco4)CSC3=C2C#N)cc1 (stereo not drawn),76% (active)
13,S=C(NCCc1ccccc1)Nc1ccc(Nc2ccccc2)cc1,0%
14,Cc1ccc(/C=C/C(=O)OCC(=O)N2CC(=O)Nc3ccccc32)o1,55.2% (active)
15,N=C(N)Cc1ccccc1Sc1ccccc1,-7.9%
16,O=C(N/N=C/c1coc2ccccc2c1=O)c1cn(-c2ccccc2)nc1-c1ccc(F)cc1,-12.2%
17,COc1ccc(C(=O)ON=C2C=C(C)C(=O)C(C)=C2)cc1,40.1%
18,O=C(CNCCC1=CCCCC1)Nc1ccccc1N1CCCCC1,-0.7%
19,CCCCN1C(=O)/C(=C/C=C2\SCCN2C)SC1=S,53.5% (active)
20,CCOC(=O)C1CCN(C(=S)Nc2cc(C)ccc2C)CC1,7.3%
21,CCC(CC)COC(=O)C(C#N)c1nc2ccccc2nc1N1CCN(CC)CC1 (stereo not drawn),17.2%
22,O=C(O)c1cccc(NS(=O)(=O)c2ccc(Cl)c(C(=O)O)c2)c1,1.9%
